# Rows were chosen to be rich in hits. Some 13% of all compounds tested hit in one or more screens of this group.
# L major viab: inhibitors of Leishmania major promastigote growth. Leishmania major promastigotes, resazurin fluorescence viability. inhibition, % at 10 µM. 9% of 200,000 active; in the data active means inhibition above about 50%;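 further: promastigotes grown with compound for 44 hours at 28 °C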
# RAM inhibit: inhibitors of the yeast RAM network | S. cerevisiae dse1pr::URA3 reporter, 5-FOA growth OD615, 2 d; analog-sensitive cbk1-as2 kinase mutant strain | inhibition, % at 50 µM | 1.8% of 190,000 active | AID 868;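 active means inhibition above a set limit, 3 SD over mean compound inhibition, cut at about 8.4% in these data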;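 further: 0% = DMSO-only wells with no growth and 100% = 10 µM 1-NA-PP1 full growth; inhibition rescues growth on 5-FOA so higher OD means more RAM inhibition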
# CHOP inhibitor: inhibitors of CHOP induction in ER stress response | CHO-K1 CHOP-promoter luciferase, tunicamycin-induced, 15-18 h | inhibition, % at 10 µM | 3.8% of 220,000 active;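 active means compounds that reduced the stress-induced luciferase reporter signal by more than about 70% of percent inhibition, limit read from the data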;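 further: 0% = tunicamycin plus vehicle and 100% = wells without tunicamycin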
# WT yeast gro inh: growth inhibition of WT yeast, mitochondrial fusion screen; inhibition, % at 10 µM; 2.1% of 190,000 active; mitochondrial fusion phenotypic screen, WT strain; AID 1362; in the data active means inhibition above about 58%; tested in S. cerevisiae
# Numbers without * were called inactive; nt = no result shown.
SMILES,L major viab,RAM inhibit,CHOP inhibitor,WT yeast gro inh
COc1ccc(N(CC(=O)Nc2cccc(N(C)S(C)(=O)=O)c2)S(=O)(=O)c2ccc(F)cc2)cc1,nt,nt,-16,nt
Cc1ccc(NC(=O)c2ccc3ncsc3c2)cc1S(=O)(=O)N(C)C,nt,nt,7,nt
C=CCNc1nc(Cl)nc(Nc2ccc(OC)cc2)n1,11,7,28,1
CCC(C)NC(=O)COC(=O)c1oc2ccccc2c1CSc1ccc(Cl)cc1 (stereo unspecified),4,3,11,-4
COCCN1CCN(c2cc(-c3ccccc3)nc3cc(-c4cccc(F)c4)nn23)CC1,87*,0,80*,77*
O=C1NC(Cc2ccccc2)C(=O)N1CC(=O)N1CCCc2ccccc21 (stereo unspecified),1,1,21,2
O=C(N/N=C/c1ccncc1)c1cccc(NC(=O)c2ccccc2Cl)c1,62*,1,31,-9
CN(C)c1ccc(NC(=O)C(=O)C2C(=O)Nc3ccccc32)cc1 (stereo unspecified),nt,nt,-16,nt
COc1cccc(N=Nc2c(N)[nH][nH]c2=O)c1,-9,0,25,-1
O=[N+]([O-])c1ccc(NNC(=S)Nc2ccccc2)cc1,53*,0,6,35
COc1cc(NC(=O)CN2CCN(Cc3ccc4c(c3)OCO4)CC2)cc(OC)c1,86*,0,2,-4
Cc1ccccc1Cn1nc(C)c(NC(=O)/C=C/c2cnn(C)c2)c1C,17,-1,-4,0
CC(=O)Oc1ccc2c(=O)c(-c3nc4ccccc4s3)coc2c1,-5,1,0,23
COc1ccc(-c2csc(N3CCC(c4ccccc4)CC3)n2)cc1,-4,3,-2,-3
O=C(CN1CCC(c2nc3ccccc3s2)CC1)NCc1ccccc1,87*,1,20,24
O=S(=O)(NCCc1csc(-c2cccnc2)n1)c1ccc(Cl)s1,6,1,78*,29
Cc1ccc2cc(CN(CCN3CCCC3)C(=O)Nc3ccccc3)c(=O)[nH]c2c1C,31,1,2,-21
C#C[C@]1(O)CC[C@H]2[C@@H]3CCc4cc(OC)ccc4[C@H]3CC[C@@]21C,0,3,70*,24
Cc1cc(CCCCCCCCc2cc(C)cc(=O)o2)oc(=O)c1,-3,4,16,0
Cc1ccc(Cn2cccc2/C=C2/C(=N)N3C=CSC3=NC2=O)cc1,19,2,94*,6
CCOc1ncccc1C(=O)N1CCCSC1=Nc1ccc(C(C)=O)cc1,3,1,-1,-1
CC(/C=N/NC(=O)c1cc(-c2ccc(C)s2)[nH]n1)=C\c1ccccc1,1,5,96*,31
C=CCC(C(=O)OC)(C(=O)OC)c1ccc(C(F)(F)F)cc1[N+](=O)[O-],2,1,6,4
CS(=O)(=O)c1ccc2nc(NC(=O)c3ccc(NS(=O)(=O)c4cccc([N+](=O)[O-])c4)cc3)sc2c1,nt,nt,-21,nt
O=C(Cn1c(CO)nc2ccccc21)NC1CCCCCC1,-6,1,-36,0
SMILES,L major viab,RAM inhibit,CHOP inhibitor,WT yeast gro inh
CN(C(=O)COC(=O)c1cc([N+](=O)[O-])ccc1Sc1ccccc1)C1CCS(=O)(=O)C1 (stereo unspecified),100*,2,-8,-15
Cc1ccccc1N1CCN(S(=O)(=O)c2ccccc2)CC1,31,3,3,23
COCCN(C(=S)Nc1ccc(OC)cc1)C(C)c1cccs1 (stereo unspecified),2,0,40,28
COC(=O)Cc1cn(-c2ncc(C(F)(F)F)cc2Cl)c2ccccc12,-2,3,39,84*
CC1CCCc2sc3nc(NCc4ccco4)n4ncnc4c3c21 (stereo unspecified),7,3,67,79*
CC(CNC(=O)CCc1nnc(CCC2CCCCC2)o1)c1ccccc1 (stereo unspecified),4,0,11,22
O=C(CCS(=O)(=O)c1ccc(Cl)cc1)Nc1ccc(N2CCOCC2)cc1,nt,nt,10,nt
NCCOc1ccccc1Cc1ccccc1,99*,0,14,0
COc1ccc(S(=O)(=O)N2CCCCC2)cc1NC(=S)Nc1ccccc1,84*,3,2,4
COC(=O)c1ccc(Oc2ccc(C(C)(C)C)cc2)c([N+](=O)[O-])c1,0,8.4*,33,nt
COc1ccc(CCNC(=O)c2ccc(SC)cc2OC)cc1,14,0,11,8
COc1ccc(Nc2nc(Cl)nc(N3CCN(c4ccc(OC)cc4)CC3)n2)cc1,53*,2,93*,9
O=C(N/N=C/c1cn(-c2ccccc2)nc1-c1ccc2c(c1)OCCO2)c1ccncc1,-2,2,-42,-3
COc1ccc(Cn2c(=O)[nH]c3cc(C(=O)NCCCN4CCCCCC4)ccc3c2=O)cc1,-7,1,3,-21
CC1=CC(C)(C)N(C(=O)CCl)c2cc(C)ccc21,2,0,59,-29
CCOc1ccc(CCNC(=O)c2cc(C)nn2-c2ccccc2)cc1,nt,nt,-1,nt
COc1ccccc1C(C)NCC(=O)NCC(=O)Nc1ccc(F)c(F)c1F (stereo unspecified),-7,0,-15,5
O=C(/C=C/c1ccc2c(c1)OCO2)Nc1cc(S(=O)(=O)N2CCOCC2)ccc1N1CCOCC1,64*,2,41,-34
CC(=O)Nc1ccc(S(=O)(=O)N2CCN(CC(O)COc3ccc4ccccc4c3)CC2)cc1 (stereo unspecified),3,0,34,-5
CCOCCCn1c(SCC(=O)Nc2cc(C(C)(C)C)nn2-c2ccccc2)nc2ccccc2c1=O,72*,2,30,8
CC(NC(=O)CSc1ncccc1C(=O)O)C1CC2CCC1C2 (stereo unspecified),nt,nt,20,nt
CCOC(=O)C1=NN(c2ccc(C)cc2)C2(S1)SC(C(C)=O)=C(C)N2c1ccccc1 (stereo unspecified),36,1,-35,16
COc1ccc(O)c(/C=N/Nc2nc(Nc3ccccc3)nc(-n3nc(C)cc3C)n2)c1,101*,1,11,16
CCN(CC)c1ccc(/C=N/NC(=O)Cc2cccs2)c(O)c1,98*,0,59,-24
CCN(CC)S(=O)(=O)c1ccc(N2CCOCC2)c(NC(=O)c2ccc(NC(C)=O)cc2)c1,nt,nt,-13,nt
SMILES,L major viab,RAM inhibit,CHOP inhibitor,WT yeast gro inh
CCOC(=O)Cn1c(C)c(Br)c(=O)c2cccc(C)c21,-9,1,92*,7
CCOC(=O)N1CCN(CCC(=O)Nc2cccc(Br)c2)CC1,89*,0,20,-6
CC(Oc1ccc(Cl)cc1Cl)c1ccnc2nc(N3CCOCC3)nn12 (stereo unspecified),10,-2,38,75*
O=C(COC(=O)CCC(=O)c1cccs1)NCc1ccccc1,-1,0,4,-2
CCN(CC)S(=O)(=O)c1cccc(-c2nnc(SCC(=O)c3ccc(Cl)s3)n2C)c1,78*,2,31,nt
CCC(=O)N1CCN(c2ccc(NC(=O)c3ccc(-c4ccccc4)cc3)cc2)CC1,-2,3,28,-5
C=CCOc1ccccc1CN1CCC(CO)(CCOc2ccccc2)CC1,22,1,17,16
COc1ccc(C(=O)C(Sc2nnc(C)c(=O)[nH]2)c2ccc(OC)cc2)cc1 (stereo unspecified),nt,nt,-3,nt
CCCN(Cc1ccc(N(CC)CC)cc1)CC1CC1,76*,1,9,-5
CC1(C)CC(=O)C2=C(C1)N(Cc1ccccc1)C(=O)C2(O)C(F)(F)F (stereo unspecified),66*,0,34,5
c1ccc(COc2ccccc2CNC2CCCC2)cc1,70*,2,0,7
Cc1ccc(NS(=O)(=O)c2ccc(OCC(=O)Nc3cccc([N+](=O)[O-])c3)c(C)c2)cc1,100*,3,55,nt
O=C(N/N=C1/C(=O)c2cccc3cccc1c23)c1ccc(Cl)cc1,57*,1,72*,23

# Screening results: PubChem BioAssay, several laboratories
